In PubChem BioAssay AID485346 (Sanford-Burnham Center for Chemical Genomics, 2010):
The campaign covered roughly 330,000 compounds. About 10,000 (3%) were called active.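 Rule for the calls: active = inhibition of at least 50% at 8 µM in the primary screen; inactive = the rest.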 This excerpt belongs to a sample that is enriched for actives.

molecular target: Protein Mdm4 (Homo sapiens) + E3 ubiquitin-protein ligase Mdm2 (Homo sapiens) (UniProt O15151+Q00987); test: inhibitors of human Mdm2-MdmX association, primary screen, cell-based, luminescence, split luciferase, SaOS-2, uHTS (AID 485346); conditions: SaOS-2 split-luciferase Mdm2/MdmX complementation, at 8 µM, active compounds read high
Sequence (O15151 whole entry, looked up): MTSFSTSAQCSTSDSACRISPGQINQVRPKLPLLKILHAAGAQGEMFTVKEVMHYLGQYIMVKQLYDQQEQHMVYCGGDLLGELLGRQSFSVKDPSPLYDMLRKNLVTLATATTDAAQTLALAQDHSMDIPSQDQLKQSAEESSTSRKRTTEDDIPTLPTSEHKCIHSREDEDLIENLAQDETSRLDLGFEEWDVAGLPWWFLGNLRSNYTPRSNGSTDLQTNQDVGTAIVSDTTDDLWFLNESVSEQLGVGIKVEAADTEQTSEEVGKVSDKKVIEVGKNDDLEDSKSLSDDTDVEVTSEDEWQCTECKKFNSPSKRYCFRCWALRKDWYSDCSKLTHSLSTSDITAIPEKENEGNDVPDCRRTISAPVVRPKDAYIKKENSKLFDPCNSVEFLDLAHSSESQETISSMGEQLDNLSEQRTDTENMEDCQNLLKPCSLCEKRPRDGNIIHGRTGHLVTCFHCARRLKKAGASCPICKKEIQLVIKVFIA
Sequence (Q00987 whole entry, looked up): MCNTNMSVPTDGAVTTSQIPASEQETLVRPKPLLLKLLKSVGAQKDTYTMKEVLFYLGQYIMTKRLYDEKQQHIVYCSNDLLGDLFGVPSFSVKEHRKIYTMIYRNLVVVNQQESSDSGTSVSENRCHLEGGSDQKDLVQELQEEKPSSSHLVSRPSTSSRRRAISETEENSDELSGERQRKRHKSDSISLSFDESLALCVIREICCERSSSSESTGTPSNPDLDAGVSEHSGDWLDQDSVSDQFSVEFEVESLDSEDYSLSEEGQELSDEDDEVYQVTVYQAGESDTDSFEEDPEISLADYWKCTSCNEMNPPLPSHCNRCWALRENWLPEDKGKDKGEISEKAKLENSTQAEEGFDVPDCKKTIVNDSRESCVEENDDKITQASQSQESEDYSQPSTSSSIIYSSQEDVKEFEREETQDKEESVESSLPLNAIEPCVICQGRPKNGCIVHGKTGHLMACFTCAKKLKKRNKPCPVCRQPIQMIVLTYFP

Structure (SMILES) | inhibition
Cn1c(Nc2cccc(Cl)c2)nc2ccccc21 | -18.1% (inactive)
O=C(N/N=C/c1cccnc1)c1ccc(NC(=O)c2ccc(F)cc2)cc1 | -2.66% (inactive)
O=C(NCCN1CCOCC1)/C(=C/c1ccc(F)cc1)NC(=O)c1ccccc1 | -6.74% (inactive)
Cc1cccc(-n2c(C)cc(/C=N/NC(N)=S)c2C)c1 | -13.2% (inactive)
C=CCn1c(SCC(=O)NCC2CCCO2)nc2sc(C)c(C)c2c1=O (stereo unspecified) | 2.91% (inactive)
Cc1cc(S(=O)(=O)N2CCOCC2)ccc1OCC(=O)N1CCOCC1 | -24.7% (inactive)
Cc1cc(NC(=O)CCC(=O)N(c2cccc(F)c2)C(C(=O)NC2CCCC2)c2ccncc2)no1 (stereo unspecified) | -20% (inactive)
COc1cc(NC(=O)c2ccc(CNc3c(N4CCCC4)c(=O)c3=O)cc2)cc(OC)c1OC | -9.99% (inactive)
CCc1ccc(-n2c(SCc3cc(=O)n4cc(Br)ccc4n3)nc3[nH]ncc3c2=O)cc1 | 41.3% (inactive)
O=C(CC1CCCCC1)NCc1ccc(F)cc1 | -13.5% (inactive)
CCCOc1ccc(C2=CSC3=NCCN23)cc1Cl | 28.9% (inactive)
CCOC(=O)N1CCN(CCC(=O)Nc2cc(OC)ccc2OC)CC1 | -21.2% (inactive)
O/N=C(\C[n+]1ccccc1)c1ccc(Br)cc1 | 17% (inactive)
O=C1CN(C(=O)c2cc(F)cc(F)c2)c2ccccc2N1 | 21% (inactive)
NC(=O)C1CCN(C(=O)c2ccc(-c3ccccc3)cc2)CC1 | 13.3% (inactive)
Cc1ccc(C(=O)NN(CCC#N)C2=NS(=O)(=O)c3ccccc32)cc1 | 6.64% (inactive)
Cc1ccc(NC(=O)Nc2ccccc2)c(Br)c1 | -41.3% (inactive)
Cc1ccc(C(=O)NNC(=O)c2cccs2)cc1 | -2.54% (inactive)
COc1ccc(CC(=O)Nc2sc(Cc3ccccc3)c(C)c2C(N)=O)cc1 | -12.1% (inactive)
Cc1ccccc1NC(=O)CSc1nc2ccc(Nc3nc(N4CCOCC4)nc(N4CCOCC4)n3)cc2s1 | 80.5% (active)
COCCn1c(C)cc(C(=O)COC(=O)CNC(=O)c2ccco2)c1C | 3.33% (inactive)
O=C1N/C(=C/c2cccn2-c2ccccc2)C(=O)N1c1cccc(Cl)c1 | 53.8% (active)
CCOC(=O)N1CCN(C(=O)c2ccc(S(=O)(=O)c3ccc(C)cc3)c(NC(C)=O)c2)CC1 | 50.8% (active)

Structure (SMILES) | inhibition
Cc1sc(NC(=O)C2=COCCO2)c(C#N)c1C | -49.9% (inactive)
O=C1NCCn2nc3ccccc3c21 | 16.4% (inactive)
N#Cc1ccc(C(=O)Nc2nc(-c3cccs3)c(C(=O)C(F)(F)F)s2)cc1 | 83.2% (active)
CC(C)CCN1C(=O)c2ccc(C(=O)Nc3cccc(S(N)(=O)=O)c3)cc2C1=O | 7.02% (inactive)
CN(c1ccccc1)S(=O)(=O)c1cc(C(=O)OCC(=O)N2CCN(C(=O)c3ccco3)CC2)ccc1Cl | 15.6% (inactive)
COc1ccc(CN2CCN(C(=O)CCC(=O)Nc3nnc(C(C)C)s3)CC2)cc1F | 16.8% (inactive)
Cc1nn(CC(=O)NCCc2ccccc2)c(=O)c2cc3occc3n12 | 19% (inactive)
COc1ccccc1NC(=O)/C=C/C(N)=O | 6.78% (inactive)
Cc1cc(=O)cc(C)n1-c1ccc(Cl)c(Cl)c1 | 15.1% (inactive)
COc1ccccc1-c1sc2ccccc2c1C#CC1(O)CCCCC1 | 12% (inactive)
Cc1ccc(-n2nc(C)c(/C=N/NC(=O)c3cccs3)c2Cl)cc1 | 3.87% (inactive)
Cc1ccc(C(=O)N/C(=C/c2ccc(-c3cccc([N+](=O)[O-])c3)o2)C(=O)NCCCN(C)C)cc1 | 78.3% (active)
CCCCN(CCCC)CC(O)Cn1c2ccccc2c(=O)c2ccccc21 (stereo unspecified) | 18.6% (inactive)
Cc1cc(C(=O)O)c(S(C)(=O)=O)s1 | 24.5% (inactive)
N#C/C(=C\c1ccc(-c2cccc([N+](=O)[O-])c2)o1)C(=O)NCCN1CCOCC1 | 10.3% (inactive)
COC(=O)c1ccc(NC(=O)c2ccccc2NS(=O)(=O)c2ccccc2)cc1 | 36.9% (inactive)
CO[C@@H]1[C@@H](OC(N)=O)[C@@H](O)C(Oc2ccc3c(O)c(NC(=O)c4ccc(O)c(CC=C(C)C)c4)c(=O)oc3c2C)OC1(C)C (stereo partly specified) | 20.1% (inactive)
Cc1cccc(-[n+]2c(-c3cccc(Br)c3)[nH]c3nc4ccccc4nc32)c1 | 42.8% (inactive)
C=CCC[C@H](Cc1ccc(F)cc1)C(=O)OC[C@H](C)NC(=O)[C@H](CC=C)CC(=O)N(CCO)Cc1ccccc1 | -2.85% (inactive)
COC(=O)Cn1c(=NC(=O)c2cc(OC)c(OC)c(OC)c2)sc2cc(OC)ccc21 | 34.7% (inactive)
CCOCc1nnc(NC(=O)CCC2CCCCC2)s1 | 15.7% (inactive)
O=S(=O)(Nc1cccc(-c2ccc(N3CCOCC3)nn2)c1)c1ccc(Cl)c(Cl)c1 | -21.1% (inactive)
NS(=O)(=O)c1ccc(CNC(=O)c2cccc(S(=O)(=O)N3CCc4ccccc43)c2)cc1 | 27.6% (inactive)

Structure (SMILES) | inhibition
Cc1cccn2c(=O)c3cc(C#N)c(=O)n(CCCN4CCOCC4)c3nc12 | 16% (inactive)
C=CCn1c(C23CC4CC(CC(C4)C2)C3)n[nH]c1=S | 9.22% (inactive)
CCSc1nc(=S)n(CC)c(C)c1C(C)=O | 14.7% (inactive)
COc1ccccc1C1CC(=O)n2c(nc(-c3ccccc3)c2-c2ccccc2)S1 (stereo unspecified) | -21.8% (inactive)
COc1ccc(Br)cc1C(=O)NC(=S)Nc1cc(-c2nc3ccccc3[nH]2)ccc1C | 81.4% (active)
O=C(Nc1ccc2c(c1)OCO2)C1CC1(Cl)Cl (stereo unspecified) | 18% (inactive)
CC(=NCc1ccco1)C1=C(O)c2ccccc2C1=O | -27.5% (inactive)
COc1ccc(S(=O)(=O)NCCc2c[nH]c3ccccc23)cc1OC | 6.22% (inactive)
CN1CCN(CC#CCC2(O)c3ccccc3-c3ccccc32)CC1 | 16.2% (inactive)
Cc1c(C(=O)N/N=C/c2ccccc2)[nH]c2c([N+](=O)[O-])cccc12 | 60% (active)
O=C(Nc1cccc2cccnc12)c1cccc(Cl)c1 | -3.29% (inactive)
COc1ccc(CN2CN(C(C)C)CSC2=S)cc1 | 63.7% (active)
O=c1[nH]cccc1-c1nc2ccccc2n1Cc1ccc(Cl)cc1 | -9.95% (inactive)
CCc1nc(C)cn1S(=O)(=O)c1cc(OC)c(C)cc1C | 8.72% (inactive)
COc1ccc(N=C2SC(C(=O)Nc3ccc(F)cc3)CC(=O)N2C)cc1 (stereo unspecified) | 15% (inactive)
CC[C@]1(C(=O)OC)[C@H]2C(=O)N(Cc3ccccc3)C(=O)[C@H]2[C@H]2CN=C(SCc3ccccc3)N21 | 70% (active)
Cc1nc(N=C(N)N)nc2c(C)cccc12 | 75.4% (active)
COc1ccccc1/C=N\Nc1cc(C)nc(-n2nc(C)cc2C)n1 | 57.4% (active)
CCN(CC)S(=O)(=O)c1ccc(Cl)c(NC(=O)c2ccncc2)c1 | 11.7% (inactive)
COc1ccc(/C=N/NC(=O)c2cc(-c3cccc(C)c3)nc3ccccc23)cc1O | 34.6% (inactive)
Cc1cc(-c2csc(N)n2)c(C)n1-c1ccccc1 | 9.07% (inactive)
COc1cc(NC(=O)c2ccccc2NS(=O)(=O)c2ccc(Cl)s2)cc(OC)c1 | 85.1% (active)
Cc1ccc2nc3c(cc(C(=O)NCCc4ccccc4)c(=N)n3CC3CCCO3)c(=O)n2c1 (stereo unspecified) | 27.8% (inactive)

Structure (SMILES) | inhibition
O=C1c2ccccc2C(=O)N1CCC(c1ccccc1)c1ccco1 (stereo unspecified) | -4.99% (inactive)
CC1C(=O)NC(=O)C1c1ccccc1 (stereo unspecified) | 10.9% (inactive)
O=C(CCCN1C(=O)/C(=C\c2ccco2)SC1=S)Nc1cccc2ccccc12 | 86.5% (active)
O=C(CSc1nccn1-c1cccc(F)c1)NC1CCCC1 | 6.79% (inactive)
Cc1ccc(Nc2nc(N3CCOCC3)nc(N3CCOCC3)n2)cc1Cl | 48.2% (inactive)
CC(C)Oc1ccc(C(=O)NCC(=O)Nc2ccc3c(c2)CCC3)cc1 | -15.9% (inactive)
COc1ccc(C2=NN(C(=O)c3ccccc3C(=O)O)C(c3ccccc3O)C2)cc1 (stereo unspecified) | -30.7% (inactive)
COCCNC(=O)c1ccc(S(=O)(=O)c2ccc(Cl)cc2)c(NC(C)=O)c1 | 14.7% (inactive)
Cc1cccc(N(C)C(=O)c2cc3c(=O)[nH]c4ccc(C)cc4c3s2)c1 | 60.9% (active)
Cc1cc(C)nc(N/N=C/c2c(CO)cnc(C)c2O)n1 | 27.1% (inactive)
CS(=O)(=O)c1ccc(-c2nnn(CC(=O)Nc3ccc4c(c3)OCCO4)n2)cc1 | 86.1% (active)
COc1ccc(S(=O)(=O)N(CC(=O)N/N=C/c2ccccc2C(=O)O)c2ccccc2OC)cc1 | -6.42% (inactive)
Cc1cccc(Nc2ccccc2C(=O)NCc2ccco2)c1C | 54.5% (active)
Cc1nnc(NC(=O)C(c2ccccc2)c2ccccc2)s1 | 7.45% (inactive)
CCc1ccc2c(c1)C1(NN=C(c3ccccc3)S1)C(=O)N2 (stereo unspecified) | 73% (active)
CCN(CC)C(CNC(=O)CSc1nnnn1-c1cccc(F)c1)c1ccco1 (stereo unspecified) | -4.51% (inactive)
CCOC(=O)c1csc(CCNC(=O)c2oc3c(Cl)cc(C)cc3c2C)n1 | 21.7% (inactive)
CC(C)(C)NC(=O)NC(=O)CN1CCC(Cc2ccccc2)CC1 | 12% (inactive)
COc1cc(OC)cc(-c2sc3ccc(OC)cc3c2-c2ccc3cc[nH]c3c2)c1 | 13.6% (inactive)
CC(=O)Nc1c2c(nn1-c1cccc(C)c1)CSC2 | 18% (inactive)
Cc1c(C)n(Cc2ccc(Cl)cc2)c2ccc(C(=O)NCCCN3CCOCC3)cc12 | 45.2% (inactive)
CCOc1ccc(-c2cc(C(=O)N/N=C/c3ccc(O)cc3)c3ccccc3n2)cc1 | 76.9% (active)
